From the supplement of paper PMC10849652
Targets with a hit are over-represented here; the source holds about 8,800 in all. About 0.5% of all pairs of compound and target were hits. Unmarked numbers belong to inactive results.

Columns and labels:
Experiment in all cases: log2 fold change, soluble protein after heating vs DMSO (PISA); higher = thermal stabilisation; K562 lysate, 10 uM; active = over 0.2 and 3.5 SD of the protein, either way, in both replicates (recomputed)
ibrutinib = compound: C=CC(=O)N1CCC[C@@H](n2nc(-c3ccc(Oc4ccccc4)cc3)c3c(N)ncnc32)C1 [ibrutinib]
In short: (§1)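 Values give the log-two fold change in thermal stability against solvent controls, from duplicates. Crude K562 extract at 1 mg/mL protein, made by dounce homogenisation in PBS pH 7.4 with 1 mM MgCl2, was treated with 10 μM compound for 30 min. After 3 min heating across 48°C-58°C, aliquots were pooled, adjusted to 0.5% NP-40 at 4°C and centrifuged at 21,000xg for 90 min. The supernatant was measured by TMTpro 16plex LC-MS/MS with channel sums equalised.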

[1] = compound: CC(=O)c1cnc2ccc(-c3cc(Cl)c(O)c(Cl)c3)nc2c1N[C@H]1CC[C@H](CN(C)C)CC1
In short: as §1

ralimetinib = compound: CC(C)(C)Cn1c(N)nc2ccc(-c3[nH]c(C(C)(C)C)nc3-c3ccc(F)cc3)nc21 [ralimetinib]
In short: as §1

[2] = compound: CC(C)(O)CC(=O)NCCn1ccc2ncnc(Nc3ccc(Oc4cccc(C(F)(F)F)c4)c(Cl)c3)c21
In short: as §1

[3] = compound: CC(C)C1=C2N=C(C=C(N2N=C1)NCC3=CC=CC=C3)NCCCCCCN
In short: as §1

[4] = compound: CC1=C(C(CC(=O)N1)C2=CC=C(C=C2)C(F)(F)F)C(=O)NC3=C(C=C4C(=C3)C=NN4)F
In short: as §1

[5] = compound: CC1=C(C2=C(C=C1)C(=O)C3=CC=CC=C3N2CCCN)C
In short: as §1

[6] = compound: CC1=C(C=C(C=C1)NC(=O)C2=CC(=CC=C2)C(C)(C)C#N)NC3=CC4=C(C=C3)N=CN(C4=O)C
In short: as §1

[7] = compound: CC1=C(C=C(C=C1)NC(=O)C2=CC(=CC=C2)N(C)C)NC(=O)C3=CC=C(C=C3)O
In short: as §1

[8] = compound: CC1=CC=C(C=C1)SC2=C3C=C(SC3=CN=C2)C(=O)N
In short: as §1

vemurafenib = compound: CCCS(=O)(=O)Nc1ccc(F)c(C(=O)c2c[nH]c3ncc(-c4ccc(Cl)cc4)cc23)c1F [vemurafenib]
In short: as §1

[9] = compound: CCCS(=O)(=O)Nc1ccc(F)c(C(=O)c2c[nH]c3ncc(Cl)cc23)c1F
In short: as §1

barasertib = compound: CCN(CCCOc1ccc2c(Nc3cc(CC(=O)Nc4cccc(F)c4)[nH]n3)ncnc2c1)CCOP(=O)(O)O [barasertib]
In short: as §1

[10] = compound: CC[C@@H]1C(=O)N(C)c2cnc(Nc3ccc(C(=O)NC4CCN(C)CC4)cc3OC)nc2N1C1CCCC1
In short: as §1

volasertib = compound: CC[C@@H]1C(=O)N(C)c2cnc(Nc3ccc(C(=O)N[C@H]4CC[C@H](N5CCN(CC6CC6)CC5)CC4)cc3OC)nc2N1C(C)C [volasertib]
In short: as §1

[11] = compound: CCn1c(C(=O)N(C2CC2)C2CC2)cc2c3c(ncn3C)c(Nc3cc(C)n(C)n3)nc21
In short: as §1

[12] = compound: CCn1cc(-c2ccnc3[nH]c(-c4cccc(CN(C)C)c4)cc23)c(-c2ccc(NC(=O)N(C)C)cc2)n1
In short: as §1

[13] = compound: CN1CCC(CNc2ccc3ncc(-c4cccc(OC(F)(F)F)c4)n3n2)CC1
In short: as §1

saracatinib = compound: CN1CCN(CCOc2cc(OC3CCOCC3)c3c(Nc4c(Cl)ccc5c4OCO5)ncnc3c2)CC1 [saracatinib]
In short: as §1

sotrastaurin = compound: CN1CCN(c2nc(C3=C(c4c[nH]c5ccccc45)C(=O)NC3=O)c3ccccc3n2)CC1 [sotrastaurin]
In short: as §1

Chain of UniProt Q8NCA5 (Q8NCA5 whole entry, looked up): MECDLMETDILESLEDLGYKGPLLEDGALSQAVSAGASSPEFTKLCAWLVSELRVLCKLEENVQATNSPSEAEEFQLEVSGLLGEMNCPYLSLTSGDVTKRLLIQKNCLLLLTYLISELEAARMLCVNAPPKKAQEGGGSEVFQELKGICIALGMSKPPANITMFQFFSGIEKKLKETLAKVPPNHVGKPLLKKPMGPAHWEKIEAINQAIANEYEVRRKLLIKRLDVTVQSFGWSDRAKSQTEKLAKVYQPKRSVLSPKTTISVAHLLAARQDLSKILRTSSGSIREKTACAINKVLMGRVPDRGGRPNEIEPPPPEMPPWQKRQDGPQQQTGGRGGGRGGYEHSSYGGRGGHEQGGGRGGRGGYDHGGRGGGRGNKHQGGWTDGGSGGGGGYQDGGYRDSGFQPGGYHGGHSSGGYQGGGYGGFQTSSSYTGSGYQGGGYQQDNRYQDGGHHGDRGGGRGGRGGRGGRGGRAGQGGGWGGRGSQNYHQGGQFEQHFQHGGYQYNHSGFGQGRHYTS
Chain of UniProt Q6PIJ6 (Q6PIJ6 whole entry, looked up): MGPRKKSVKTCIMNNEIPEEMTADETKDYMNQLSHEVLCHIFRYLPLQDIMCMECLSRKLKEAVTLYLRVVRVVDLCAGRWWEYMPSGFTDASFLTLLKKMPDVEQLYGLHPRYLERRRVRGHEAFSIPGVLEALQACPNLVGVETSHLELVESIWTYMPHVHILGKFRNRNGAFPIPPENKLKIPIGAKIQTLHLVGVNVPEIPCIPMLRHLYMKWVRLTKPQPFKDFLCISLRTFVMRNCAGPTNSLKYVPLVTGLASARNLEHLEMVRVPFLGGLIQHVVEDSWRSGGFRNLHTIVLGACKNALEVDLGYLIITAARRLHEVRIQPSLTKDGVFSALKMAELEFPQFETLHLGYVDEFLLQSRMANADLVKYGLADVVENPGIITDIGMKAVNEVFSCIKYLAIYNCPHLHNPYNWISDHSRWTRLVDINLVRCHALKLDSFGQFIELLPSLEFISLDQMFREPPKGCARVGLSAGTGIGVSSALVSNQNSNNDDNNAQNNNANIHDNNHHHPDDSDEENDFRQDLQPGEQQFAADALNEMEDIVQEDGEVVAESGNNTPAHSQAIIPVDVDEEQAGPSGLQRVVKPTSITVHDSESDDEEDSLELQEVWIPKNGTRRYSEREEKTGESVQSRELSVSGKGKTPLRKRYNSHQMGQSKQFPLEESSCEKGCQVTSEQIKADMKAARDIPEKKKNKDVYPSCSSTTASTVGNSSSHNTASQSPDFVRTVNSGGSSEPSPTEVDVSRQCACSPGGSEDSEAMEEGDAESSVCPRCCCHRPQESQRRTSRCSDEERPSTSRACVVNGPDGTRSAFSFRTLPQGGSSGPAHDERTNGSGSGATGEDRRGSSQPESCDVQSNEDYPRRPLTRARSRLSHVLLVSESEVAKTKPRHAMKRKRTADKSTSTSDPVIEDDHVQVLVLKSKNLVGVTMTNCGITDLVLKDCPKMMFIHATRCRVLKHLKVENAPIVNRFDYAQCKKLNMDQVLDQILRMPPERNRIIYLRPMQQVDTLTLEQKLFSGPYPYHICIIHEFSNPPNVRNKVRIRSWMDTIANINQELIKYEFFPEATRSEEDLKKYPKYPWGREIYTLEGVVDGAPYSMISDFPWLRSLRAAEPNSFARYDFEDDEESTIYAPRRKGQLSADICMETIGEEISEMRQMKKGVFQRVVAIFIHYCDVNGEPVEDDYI
Chain of UniProt P57678 (P57678 whole entry, looked up): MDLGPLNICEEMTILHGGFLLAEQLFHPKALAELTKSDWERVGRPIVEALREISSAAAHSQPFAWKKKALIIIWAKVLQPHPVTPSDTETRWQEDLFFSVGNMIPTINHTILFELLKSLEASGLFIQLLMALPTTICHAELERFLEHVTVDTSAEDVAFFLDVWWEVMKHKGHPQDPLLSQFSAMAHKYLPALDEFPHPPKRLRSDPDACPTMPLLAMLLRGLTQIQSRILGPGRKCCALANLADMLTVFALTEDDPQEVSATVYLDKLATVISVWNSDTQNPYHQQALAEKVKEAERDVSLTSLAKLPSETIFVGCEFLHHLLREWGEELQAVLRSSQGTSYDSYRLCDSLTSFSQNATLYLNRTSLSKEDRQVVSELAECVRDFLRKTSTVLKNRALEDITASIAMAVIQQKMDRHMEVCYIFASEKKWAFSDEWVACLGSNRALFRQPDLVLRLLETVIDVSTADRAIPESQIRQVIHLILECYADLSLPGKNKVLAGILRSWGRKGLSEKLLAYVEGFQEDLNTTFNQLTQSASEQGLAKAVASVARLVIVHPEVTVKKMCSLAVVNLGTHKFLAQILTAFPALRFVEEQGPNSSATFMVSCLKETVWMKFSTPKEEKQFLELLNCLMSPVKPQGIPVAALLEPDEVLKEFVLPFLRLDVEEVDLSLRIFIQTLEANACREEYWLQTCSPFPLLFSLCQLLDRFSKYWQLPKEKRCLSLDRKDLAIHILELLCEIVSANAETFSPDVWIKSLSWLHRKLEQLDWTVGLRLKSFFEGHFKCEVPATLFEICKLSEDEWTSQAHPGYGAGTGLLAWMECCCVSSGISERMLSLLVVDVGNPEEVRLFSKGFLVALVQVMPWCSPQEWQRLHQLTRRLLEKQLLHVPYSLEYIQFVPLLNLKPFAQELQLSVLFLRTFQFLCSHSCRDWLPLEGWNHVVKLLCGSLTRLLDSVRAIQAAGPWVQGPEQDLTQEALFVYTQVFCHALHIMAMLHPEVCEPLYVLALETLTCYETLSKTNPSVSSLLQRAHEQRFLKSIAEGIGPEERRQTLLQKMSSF
Chain of UniProt Q92889 (Q92889 whole entry, looked up): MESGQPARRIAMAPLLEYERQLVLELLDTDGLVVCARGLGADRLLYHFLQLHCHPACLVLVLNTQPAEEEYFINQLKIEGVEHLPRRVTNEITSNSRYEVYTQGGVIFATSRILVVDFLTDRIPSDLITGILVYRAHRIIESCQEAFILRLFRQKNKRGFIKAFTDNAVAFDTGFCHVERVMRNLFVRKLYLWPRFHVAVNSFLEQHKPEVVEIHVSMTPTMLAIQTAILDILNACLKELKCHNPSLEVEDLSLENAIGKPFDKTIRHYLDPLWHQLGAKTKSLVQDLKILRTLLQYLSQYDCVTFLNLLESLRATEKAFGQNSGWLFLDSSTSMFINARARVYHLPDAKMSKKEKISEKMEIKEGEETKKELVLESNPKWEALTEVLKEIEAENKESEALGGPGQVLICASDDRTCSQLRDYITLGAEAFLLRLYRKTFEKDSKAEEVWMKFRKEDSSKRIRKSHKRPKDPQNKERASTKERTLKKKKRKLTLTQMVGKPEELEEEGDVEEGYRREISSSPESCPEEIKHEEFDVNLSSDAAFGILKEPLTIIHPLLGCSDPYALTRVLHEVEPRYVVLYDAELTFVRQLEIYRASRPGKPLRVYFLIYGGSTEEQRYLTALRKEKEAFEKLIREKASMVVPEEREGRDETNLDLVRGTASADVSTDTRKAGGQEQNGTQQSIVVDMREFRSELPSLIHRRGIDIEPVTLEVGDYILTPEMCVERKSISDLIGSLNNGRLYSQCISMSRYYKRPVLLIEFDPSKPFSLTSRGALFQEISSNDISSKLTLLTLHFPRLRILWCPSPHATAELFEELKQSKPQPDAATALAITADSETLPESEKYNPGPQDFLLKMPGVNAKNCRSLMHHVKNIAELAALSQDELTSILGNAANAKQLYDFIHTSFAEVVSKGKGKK
Chain of UniProt O14772 (O14772 whole entry, looked up): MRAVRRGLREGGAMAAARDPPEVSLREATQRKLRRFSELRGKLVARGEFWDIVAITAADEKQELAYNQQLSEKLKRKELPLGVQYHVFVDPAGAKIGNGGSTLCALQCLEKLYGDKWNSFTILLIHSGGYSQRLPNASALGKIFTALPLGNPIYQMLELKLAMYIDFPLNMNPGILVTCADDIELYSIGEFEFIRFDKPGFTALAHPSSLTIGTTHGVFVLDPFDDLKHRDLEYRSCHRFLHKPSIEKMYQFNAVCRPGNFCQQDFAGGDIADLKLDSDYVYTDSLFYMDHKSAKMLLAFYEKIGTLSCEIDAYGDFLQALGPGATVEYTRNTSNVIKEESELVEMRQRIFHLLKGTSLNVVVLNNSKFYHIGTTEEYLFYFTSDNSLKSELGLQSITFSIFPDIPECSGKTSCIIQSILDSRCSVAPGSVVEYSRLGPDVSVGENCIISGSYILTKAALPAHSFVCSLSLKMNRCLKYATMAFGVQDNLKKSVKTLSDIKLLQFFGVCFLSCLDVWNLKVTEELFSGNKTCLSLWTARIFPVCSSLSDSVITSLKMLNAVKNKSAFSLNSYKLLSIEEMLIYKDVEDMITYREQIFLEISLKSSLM
Chain of UniProt P48507 (P48507 whole entry, looked up): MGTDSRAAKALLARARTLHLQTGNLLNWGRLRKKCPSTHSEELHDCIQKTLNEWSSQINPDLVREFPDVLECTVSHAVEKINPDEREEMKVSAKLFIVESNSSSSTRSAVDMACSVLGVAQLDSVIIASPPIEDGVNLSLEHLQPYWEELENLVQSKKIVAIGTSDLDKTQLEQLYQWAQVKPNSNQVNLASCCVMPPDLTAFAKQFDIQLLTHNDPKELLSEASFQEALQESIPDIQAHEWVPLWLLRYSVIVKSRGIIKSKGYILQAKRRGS
Chain of UniProt Q06547 (Q06547 whole entry, looked up): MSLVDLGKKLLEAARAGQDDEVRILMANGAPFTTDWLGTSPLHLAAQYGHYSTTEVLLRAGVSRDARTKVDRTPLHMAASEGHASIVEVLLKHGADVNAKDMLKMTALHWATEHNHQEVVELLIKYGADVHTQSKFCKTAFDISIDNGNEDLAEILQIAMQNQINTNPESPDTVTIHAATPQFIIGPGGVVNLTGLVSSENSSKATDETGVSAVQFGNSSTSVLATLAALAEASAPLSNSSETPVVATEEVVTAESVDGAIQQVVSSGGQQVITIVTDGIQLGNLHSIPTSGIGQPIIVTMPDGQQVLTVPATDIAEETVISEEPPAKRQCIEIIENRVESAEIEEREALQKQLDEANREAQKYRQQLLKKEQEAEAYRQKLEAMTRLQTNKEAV

Row | Target | log2 fold change (ibrutinib) | log2 fold change [1] | log2 fold change (ralimetinib) | log2 fold change [2] | log2 fold change [3] | log2 fold change [4] | log2 fold change [5] | log2 fold change [6] | log2 fold change [7] | log2 fold change [8] | log2 fold change (vemurafenib) | log2 fold change [9] | log2 fold change (barasertib) | log2 fold change [10] | log2 fold change (volasertib) | log2 fold change [11] | log2 fold change [12] | log2 fold change [13] | log2 fold change (saracatinib) | log2 fold change (sotrastaurin)
1 | FPGT (UniProt O14772) | -0.016 | -0.033 | 0.005 | 0.011 | 0.014 | 0.009 | 0.029 | 0.02 | 0.003 | -0.033 | -0.008 | 0.011 | 0.048 | -0.064 | -0.018 | 0.008 | 0.415 (active) | -0.054 | 0.017 | -0.001
2 | FBXO38 (UniProt Q6PIJ6) | -0.042 | 0.063 | 0.083 | 0.009 | -0.078 | -0.037 | -0.073 | -0.098 | 0.009 | 0.175 | -0.042 | -0.024 | 0.052 | -0.121 | 0.037 | 0.028 | 0.006 | 0.036 | -0.039 | 0.027
3 | DTYMK (UniProt P23919) | 0.027 | -0.018 | 0.049 | -0.015 | 0.023 | -0.035 | -0.005 | -0.017 | 0.038 | -0.002 | -0.008 | 0.042 | 0.022 | -0.062 | 0.006 | 0.059 | 0.011 | -0.032 | 0.011 | -0.033
4 | GAMT (UniProt Q14353) | 0.029 | -0.008 | 0.019 | 0.013 | -0.041 | 0.071 | -0.009 | -0.003 | -0.003 | 0.005 | 0.037 | 0.045 | 0.112 | 0.036 | 0.007 | 0.011 | 0.003 | -0.029 | -0.014 | 0.018
5 | GIGYF2 (UniProt Q6Y7W6) | -0.01 | 0.004 | 0.014 | -0.016 | 0.029 | -0.015 | 0.01 | 0.007 | -0.006 | 0.023 | -0.001 | -0.017 | 0.049 | 0.093 | -0.05 | -0.001 | 0.028 | -0.055 | 0.009 | -0.001
6 | ERCC4 (UniProt Q92889) | -0.02 | 0.027 | -0.028 | 0.006 | 0.059 | -0.021 | -0.029 | 0.013 | 0.025 | -0.054 | 0.071 | 0.01 | 0.163 | 0.144 | -0.006 | 0.004 | -0.078 | 0.114 | 0.016 | 0.047
7 | GABPB1 (UniProt Q06547) | -0.106 | -0.012 | 0.021 | 0.014 | 0 | 0.013 | -0.026 | 0.003 | 0.071 | 0.024 | -0.05 | 0.01 | 0.014 | -0.024 | 0.025 | 0.006 | 0.193 | -0.199 | 0.057 | 0.023
8 | FAM98A (UniProt Q8NCA5) | -0.033 | -0.019 | 0.046 | 0.008 | 0.014 | 0.04 | -0.045 | 0.008 | 0.035 | 0.029 | 0.063 | 0.032 | -0.016 | 0.045 | -0.029 | -0.005 | 0.088 | -0.08 | -0.028 | 0.017
9 | ERAL1 (UniProt O75616) | 0.052 | -0.042 | 0.03 | 0.011 | -0.007 | 0.047 | 0.03 | 0.014 | 0.045 | 0.018 | -0.058 | -0.016 | -0.032 | 0.065 | -0.046 | 0.059 | -0.065 | -0.359 (active) | -0.035 | 0.02
10 | GEMIN4 (UniProt P57678) | 0.003 | -0.028 | 0.056 | 0.001 | 0.051 | 0.007 | -0.048 | -0.005 | 0.059 | 0.011 | 0.036 | 0.025 | 0.041 | -0.037 | -0.053 | 0.023 | -0.168 | -0.091 | 0.091 | 0.041
11 | GEMIN2 (UniProt O14893) | -0.044 | 0.016 | 0 | -0.11 | 0.033 | -0.014 | -0.025 | -0.045 | 0.006 | 0.026 | 0.061 | -0.017 | 0.052 | 0.033 | 0.009 | 0.011 | -0.052 | 0.029 | 0.025 | -0.045
12 | GCLM (UniProt P48507) | 0.006 | -0.009 | 0.01 | -0.047 | -0.028 | 0.006 | -0.007 | 0.024 | -0.026 | -0.006 | 0.014 | 0.025 | -0.007 | 0 | -0.015 | -0.013 | -0.011 | -0.012 | 0.011 | -0.022
13 | EXOC5 (UniProt O00471) | -0.015 | 0.012 | 0.04 | -0.003 | -0.016 | 0.008 | 0.003 | -0.024 | 0.041 | -0.013 | 0.033 | 0.03 | 0.044 | -0.036 | -0.081 | 0.02 | 0.068 | -0.115 | 0.044 | 0.022
14 | EXOC4 (UniProt Q96A65) | -0.004 | -0.011 | 0.014 | -0.031 | -0.003 | -0.013 | 0.022 | -0.031 | 0.02 | 0.002 | 0.079 | 0.01 | 0.055 | -0.06 | -0.055 | 0.025 | 0.022 | -0.079 | 0.006 | 0.018
15 | EIF2B4 isoform 2 (UniProt Q9UI10) | 0.011 | 0.011 | 0.009 | -0.005 | -0.036 | -0.004 | -0.036 | 0.001 | -0.005 | 0.04 | -0.034 | 0.02 | 0.006 | -0.038 | -0.017 | -0.004 | -0.02 | 0.002 | 0.006 | -0.004
16 | EP400 isoform 5 (UniProt Q96L91) | -0.061 | -0.018 | 0.02 | -0.033 | -0.027 | 0.047 | -0.014 | 0.016 | 0.035 | 0.041 | -0.021 | -0.007 | -0.015 | 0.044 | -0.042 | -0.023 | -0.007 | 0.011 | 0.01 | -0.012
